Hits are enriched below; roughly 7.3% of the tested compounds scored in any of these assays.
HCMV inh: blocks human cytomegalovirus replication; AID 1259415; activity change, negative = inhibition, % at 57.5 µM; 4.5% of 410,000 active; HFF cells, HCMV-luciferase reporter, 72 h; hits give low values; in the data active = activity change below about -60%; inconclusive = no clear call, values can overlap the other calls; inactive = above about -39%
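Two compound doses tested in HFFs infected with HCMV-luciferase, MOI 1 PFU/cell, 72 h at 37C. Lysate luminescence read with OneGlo; data normalized against buffer-only and 10uM Salinomycin inhibitor controls.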
Vaccinia mCherry: vaccinia inhibition (mCherry reporter). Vaccinia virus mCherry reporter infection, fluorescence. Potency, µM (top dose mostly 36.5 µM), for inactives: top-dose activity change, negative = inhibition, usual class: inhibitors. 0.63% of 310,000 active; calls by dose curve; tested in A549 cells; note: potency is the fitted concentration of half-maximal effect; nearly all actives have a fitted effect of over 35% in size
FMDV antiviral: blocks foot and mouth disease virus. FMDV antiviral cell-based qHTS. Potency, µM (highest dose often 57.9 µM), without a hit: top-dose activity change, negative = inhibition, hits mostly inhibitors. 1.2% of 410,000 active; calls by dose curve; tested in HEK293T cells; note: read-out not given here; potency is the fitted concentration of half-maximal effect; nearly all actives have a fitted effect of over 45% in size
Vaccinia Venus: vaccinia inhibition (Venus reporter); AID 720580; Potency, µM (doses to about 36.5 µM), for the others: at the top dose activity change, negative = inhibition, hits mostly inhibitors; Vaccinia virus Venus reporter expression, fluorescence; 0.46% of 330,000 active; calls by dose curve; tested in A549 cells; note: potency is the fitted concentration of half-maximal effect; nearly all actives have a fitted effect of over 30% in size
HCV inh: HCV inhibition. Huh7.5.1 HCVcc-Cre infection, luciferase reporter, 44 h. Potency, µM (series often up to 41.8 µM), inactives show at the highest dose activity change, negative = inhibition, actives largely listed as inhibitors. 3.4% of 340,000 active; active = well fitted inhibition curve with a large enough effect; inconclusive = small, poorly fitted or top-dose-only effect, or another doubt; inactive = no such curve, though single readings can be large or run the other way; note: potency is the fitted concentration of half-maximal effect
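Cells seeded at 1,000/well and cultured 4 h, then compounds added followed by HCVcc-Cre virus (~0.5 moi). After 44 h further culture, luciferase substrate was added, plates held 15 min at room temperature, and luminescence read for 15 sec.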
* marks the source's active call; other numbers are inactive results; i = inactive; ? = inconclusive; . = no result shown; + = active, no number; ! = not confirmed by another sample; [ ] = another dose, or the depositor's remark. % is set by controls: 0 for no effect and ±100 for the full control effect.

SMILES	HCMV inh	Vaccinia mCherry	FMDV antiviral	Vaccinia Venus	HCV inh
COc1cccc(-c2cc(C(F)(F)F)n3ncc(C(=O)NCC4CCCO4)c3n2)c1 (centres undefined)	-26	.	28µM*	.	?
COc1cc2c(NC3CCN(C)CC3)nc(N3CCN(C)CC3)nc2cc1OCCOCCN(C)C	.	-20%	.	-19%	.
NC(=O)c1ccc(N2CCN(c3ccc(O)cc3)CC2)c([N+](=O)[O-])c1	-66*	?	?	-20%	?
CN(C)c1ccc(N=Nc2nc3ccccc3n2C)cc1	?	.	4µM*	.	10µM*
O=C(NCCCN1CCN(c2ccc(F)cc2)CC1)c1ccc2nc(Cc3ccccc3)oc2c1	?	-25%	11µM*	-27%	.
Cn1nnc(NC(=S)NC(=O)c2cc(Cl)ccc2Cl)n1	+	.	14%	.	21%
C[C@H](O)[C@@H]1C(=O)N2CCc3c([nH]c4ccccc34)[C@@H]2C[C@@H]1N(C)C(=O)Nc1cc(Cl)cc(Cl)c1	-6	13µM*	?	?	.
COc1cccc(-c2nc(CS(=O)CC(=O)NC3CCCCC3)c(C)o2)c1 (centres undefined)	0	-26%	39%	-9%	-4%
Cc1nc2ccc(S(=O)(=O)c3ccc4nc(C)[nH]c4c3)cc2[nH]1	-1	.	6%	6%	4%
Cc1cccc(/C(N)=N/OC(=O)c2ccco2)c1	41	.	0%	0%	-1%
COc1ccc(C2c3c(n(C)c4ccccc34)C(=O)N2CC(=O)Nc2ccccc2Cl)cc1 (centres undefined)	0	-15%	-5%	-14%	.
Cc1ccc(NC(=S)Nc2ccc3cn[nH]c3c2)cc1C	-33	.	10%	.	11%
CCOC(=O)c1ccc(NC(=O)c2cc3cc(C)ccc3n2C)cc1	-21	-2%	-17%	-12%	.
COc1ccc(C(CC(=O)Nc2ccc(F)c(Cl)c2)N2Cc3ccccc3C2=O)cc1OC (centres undefined)	-9	5%	37%	-7%	.
CC(=O)Nc1ccc(S(=O)(=O)N2CCN(CCc3ccccc3)CC2)cc1	-4	.	-5%	.	?
Cc1cccc(NC(=O)C2CCN(S(=O)(=O)c3c(C)nn(C)c3C)CC2)n1	?	i	?	-9%	25µM*
CC(=O)Nc1ccc(C(=O)N/N=C/c2ccccc2OC(=O)c2ccc(Cl)cc2)cc1	38	-15%[1.46 µM]	-15%	?	?
N#CCCN(C(=S)NC(=O)C1CCCCC1)c1ccccc1F	10	-10%	2%	16%	6%
Cc1onc(-c2c(F)cccc2Cl)c1C(=O)Nc1sc2c(c1C(N)=O)CCC2	-74*	.	?	.	?
COc1ccc(CCNC(=S)c2ccccc2)cc1OC	?	.	?	.	8.9µM*
C=CCn1c(COc2ccc(F)cc2)nnc1SCC(=O)NC1CC1	-20	i	0%	-6%	23%
Cc1nc2ccc(S(=O)(=O)NCC(=O)NCc3ccc(Cl)cc3)cc2s1	-69*!	-14%	-8%	0%[7.34 µM]	0%
COCCn1c(Br)nc2c1c(=O)n(C)c(=O)n2C	-28	i	15%	-20%	1%
COC(=O)C1CCN(S(=O)(=O)c2cc3c4c(c2)CCN4C(=O)CC3)CC1	-6	-15%	5%	-11%	8%
CCN(CC)c1ccc(NC(=O)c2sc3ccccc3c2Cl)cc1	31	-10%	64%	-11%	.
SMILES	HCMV inh	Vaccinia mCherry	FMDV antiviral	Vaccinia Venus	HCV inh
CCOC(=O)c1ccc(N2C(=O)c3[nH]nc(-c4ccc(C)cc4)c3C2c2ccc(O)cc2)cc1 (centres undefined)	-74*	-29%	32µM*	-25%	.
Cc1cc(C(=O)CCl)c(C)n1-c1ccon1	?	-16%	22µM*	-18%	?
O=C(O)CCC(=O)c1ccc(C2CCCCCC2)cc1	31	3%	44%	6%	.
COc1ccc(OC)c(-c2csc(NC(=O)C3CSC4(C)CCC(=O)N34)n2)c1 (centres undefined)	0	-25%	23%	?	3.2µM*
COc1cc2c(NC3CCN(C(C)C)CC3)nc(N3CCCN(C)CC3)nc2cc1OCCOCCN(C)C	.	1.6µM*	.	1.8µM*	.
CCOC(=O)c1nnn2c1nc(SCC(C)=O)c1ccccc12	5	-26%	-13%	-6%	-2%
CCCCNC(=O)N[C@H]1CC[C@@]23CCCN2C(=O)CCC[C@H]3[C@H]1CCC	5	.	.	.	.
CC(/C=N/NC(=O)c1n[nH]c2c1CCC2)=C\c1ccccc1	-88*	.	25%	.	?
Nc1ccccc1SCc1c(Cl)cccc1Cl	52	-12%	-19%	1%	13%
CCOC(=O)c1c(NC(=O)C2c3ccccc3Oc3ccccc32)sc(C(=O)N(CC)CC)c1C	.	.	?	-28%	7.1µM*
CCc1c(C)sc2c1CCN(Cc1ccccc1)C2c1ccccc1 (centres undefined)	-102*	-29%	-24%	-10%	.
CCOc1ccccc1-c1nc(-c2cc3ccccc3nc2OC)no1	61	.	-15%	-23%	11µM*
CNC(=O)Oc1ccc2c(c1)[C@@]1(C)CCN(C)C1N2C (some centres undefined)	.	-16%	6%	?	.
CCCc1nc2ccc(NC(=O)c3ccccc3OC)cn2n1	-13	.	.	.	.
CSc1ccccc1CNC(=O)C1(C)CCCN1CC(C)C (centres undefined)	-31	11%	-8%	2%	.
Cc1ccc(NC(=O)N2CCCCCC2)c(C)c1	35	.	37%	.	16%
CCN1CCN(Cc2ccc(NC(=O)c3ccc(C)c(NC(=O)c4c[nH]c5cc(C(F)(F)F)ccc5c4=O)c3)cc2C(F)(F)F)CC1	-98*	?	?	14µM*	?
S=C(NCc1ccc2c(c1)OCO2)Nc1ccc(-c2nc3ccccc3[nH]2)cc1	-61*	-19%	?	-29%	?
CCOc1ccccc1NC(=O)C1CCCN(S(=O)(=O)c2ccc3c(c2)C(C)(C)C(=O)N3C)C1 (centres undefined)	1	-18%	-9%	-16%	?
O=C(CSc1nc2ccccc2[nH]1)Nc1nc(-c2ccc(Br)cc2)cs1	23	?	22µM*	?	-30%
COc1ccc(OC)c(S(=O)(=O)N2CCC(C(=O)NCc3ccncc3)CC2)c1	10	-8%	-5%	-13%	15%
COc1ccc(CNC(=S)NCc2ccc(F)cc2)cc1OC	-63*	-2%	-14%	-12%	?
O=S(=O)(c1ccc(Br)cc1)c1nnn2c1nc(NCc1ccc3c(c1)OCO3)c1sccc12	13	-15%	-16%	-21%	.

Screening results: PubChem, National Center for Advancing Translational Sciences (NCATS)
